Bioassay records from PubChem BioAssay.
Only some compounds are listed: those with a hit (about 14% of all), similar ones and a draw of the others.
FBPA Giardia inh: blocks Giardia fructose-bisphosphate aldolase activity. AID 2451. Potency, µM (doses to about 59.6 µM), inactives show at the top dose activity, negative = inhibition, usual class: inhibitors. 290,000 compounds, 0.71% hits. purified Giardia FBPA. A8B2U2; also: potency is read from the fitted curve at half-maximal effect; % is scaled to controls: 0 for no effect and ±100 for the full control effect; nearly all actives have a fitted effect of over 55% in size
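Giardia FBPA (40 nM reagent) was preincubated 10 min at RT with compound (up to 57.5 uM final), then substrate plus GAPDH/TPI/NAD/arsenate coupling system with diaphorase/resazurin was added; resorufin fluorescence (525/598 nm) was read after 20 min.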
LmPK inh: blocks Leishmania mexicana pyruvate kinase activity. Q27686. purified LmPK, Kinase-Glo ATP luminescence, 1 h. Potency, µM (doses to about 57.5 µM), without a hit: at the highest dose activity change, negative = inhibition, usual class: inhibitors. 290,000 compounds, 0.37% hits; also: potency is read from the fitted curve at half-maximal effect; % is scaled to controls: 0 for no effect and ±100 for the full control effect
Target sequence (Q27686 whole entry, looked up): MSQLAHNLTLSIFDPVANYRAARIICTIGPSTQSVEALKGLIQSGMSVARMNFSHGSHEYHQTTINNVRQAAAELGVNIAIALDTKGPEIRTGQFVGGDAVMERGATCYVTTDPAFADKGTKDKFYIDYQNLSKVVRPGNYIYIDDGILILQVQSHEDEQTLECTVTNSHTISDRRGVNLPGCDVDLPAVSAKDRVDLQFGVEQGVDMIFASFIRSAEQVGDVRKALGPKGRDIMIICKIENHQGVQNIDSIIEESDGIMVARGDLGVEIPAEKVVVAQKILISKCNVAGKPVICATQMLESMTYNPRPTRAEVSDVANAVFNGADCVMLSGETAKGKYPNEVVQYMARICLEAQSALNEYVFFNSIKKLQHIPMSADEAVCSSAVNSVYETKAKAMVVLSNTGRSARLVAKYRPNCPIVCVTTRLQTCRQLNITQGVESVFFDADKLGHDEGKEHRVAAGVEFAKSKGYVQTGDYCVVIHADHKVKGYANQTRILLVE
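0.1 nM LmPK, 0.5 mM PEP, 0.1 mM ADP; 50 mM imidazole pH 7.2, 7 mM MgCl2, 50 mM KCl; 1 h RT. Kinase-Glo luminescence readout, normalized to no-enzyme (full inhibition) and uninhibited wells.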
Cycloheximide cs: affects cycloheximide protein synthesis inhibition readout, counter-screen | 300,000 compounds, 12% hits | cell reporter, cycloheximide protein synthesis inhibition counterscreen | max response, %; in the data active = max response mostly above about 13%, no sharp cut-off; inactive = mostly below about 14%; also: read at 38.3 µM for the half of the compounds with a filed dose; 0% is about no effect
Shiga inhibitor: inhibitors of Shiga toxin in Vero cells; Vero cells, Shiga toxin protein synthesis inhibition reporter; inhibition, % at 38.7 µM; 290,000 compounds, 9.2% hits; in the data active = inhibition mostly above about 28%, no sharp cut-off; inactive = mostly below about 43%; also: 0% is about no effect
NS1 function inh: inhibitors of influenza NS1 protein function; 270,000 compounds, 0.4% hits; Potency, µM (series often up to 46.1 µM), inactives show at the highest dose activity, positive = more growth; calls by dose curve; also: potency is read from the fitted curve at half-maximal effect; actives are rising curves; nearly all actives have a fitted effect of over 50% in size
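A cell-based growth assay was used: compounds that relieve NS1-induced slow growth of budding yeast raise OD600. Assay medium was yeast nitrogen base with ammonium sulphate and -URA supplement, pH 6.0, with 2% galactose.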
* hit, by the source's call; u = inconclusive; x = no result shown; [ ] = another dose, or the depositor's remark. Unless noted, calls follow the shape of the dose curve; as a rule, active = well fitted curve in the direction sought with a large enough effect; inconclusive = small, poorly fitted or top-dose-only effect, or another doubt; inactive = no such curve, though single readings can be large; an effect the other way counts as inactive or inconclusive.

SMILES	FBPA Giardia inh	LmPK inh	Cycloheximide cs	Shiga inhibitor	NS1 function inh
COC(=O)c1ccc(NC(=O)c2ccccc2CC[N+](=O)[O-])cc1	1%	-7%	12	61	x
Cc1ccccc1Nc1nc(-c2sc(NC(=O)c3ccccc3)nc2C)cs1	-14%	-13%	12	50*	12%
Cc1cc(C(=O)CN2C(=O)c3ccccc3C2=O)c(C)n1Cc1cccs1	0%	-3%	26*	12	-4%
N/C(=N\OC(=O)c1cccnc1)c1ccc(Cl)cc1Cl	0%	1%	22*	44*	x
O=C(Nc1nnc(SCCC2OCCO2)s1)C1CC(=O)N(c2ccc(F)cc2)C1 (stereo unspecified)	x	-2%	4	-2	29%
CCCCOc1ccc(-c2ncc(N)cn2)cc1	-2%	-6%	53*	114*	-1%
O=C(NCC1CCCO1)/C(=C/c1ccccc1F)NC(=O)c1ccccc1 (stereo unspecified)	-3%	-7%	-3	-5	4%
COc1ccc(/C=C2\SC(=N)N(c3nccs3)C2=O)cc1OC	28%	-24%	14*	-1	-11%
Cc1ccc(C)c(OCc2cc(C(=O)NC(C)c3cnn(C)c3)no2)c1 (stereo unspecified)	x	12%	11	17	-1%
CCc1c(C)nc(SCC(=O)NNC(=O)c2ccco2)[nH]c1=O	x	-4%	30*	39*	-1%
Cc1ccc(C(=O)CSc2ncnc3ccccc23)o1	-7%	u	26*	110*	x
CCOc1ccc(C(=O)Nc2cccc(NC(=O)c3cccs3)c2)cc1[N+](=O)[O-]	0%	1%	8	-3	8%
O=C(c1ccc(COc2ccccc2Cl)o1)N1CCN(c2ccccc2)CC1	1%	9%	-3	-13	-85%
CCOCCCNC(=O)c1ccc(NC(=O)C2=CSCCO2)cc1	x	-2%	17	13	-13%
CC(C)CCC[C@@H](C)[C@H]1CC[C@H]2[C@@H]3CC=C4CC(O)CC[C@]4(C)[C@H]3CC[C@]12C (stereo partly specified)	2%	x	4	11	x
C/C(=N\NC(=O)c1ccoc1C)c1ccccc1	-5%	14µM*	44*	64*	-1%
COc1ccc(C(=O)Nc2ccccc2C(=O)Nc2ccncc2)cc1	-3%	-10%	25*	58	-5%
CS(=O)(=O)N1CCC2(CC1)CN(C(=O)Nc1cccc(F)c1)C2	1%	x	x	x	x
Cc1ccc(/C(N)=N/OC(=O)c2ccc(Cl)cc2Cl)cc1	-7%	-2%	82*	92*	-59%
CCOC(=O)C(=O)Nc1cc(C)on1	5%	16µM*	72*	80*	5%
O=C(O)Cc1cccc(OCCCN(Cc2cccc(C(F)(F)F)c2Cl)CC(c2ccccc2)c2ccccc2)c1	-10%	x	0	10	x
O=c1c2sc(-c3ccccc3)cc2nc2n1CCC2	6%	u	24*	26*	-50%
c1ccc(-c2ccccc2OCCOCCN2CCOCC2)cc1	14µM*	-1%	-3	-15	15%
N/C(=N\OC(=O)c1ccco1)c1cccc([N+](=O)[O-])c1	-8%	-5%	48*	121*	2%
O=C(CSc1ccccn1)Nc1ccc2c(c1)oc1ccccc12	5%	3%	42*	57*	-14%
SMILES	FBPA Giardia inh	LmPK inh	Cycloheximide cs	Shiga inhibitor	NS1 function inh
CCC(C)(C)NC(=O)CN(C(=O)C(=O)Nc1ccc2c(c1)OCCO2)N1CCOCC1	1%	-3%	-6	-6	-3%
Cc1nc2ccccn2c1C(=O)NNC(=S)Nc1ccc(Cl)cc1	u	3%	-1	19*	-17%
O=c1cc(-c2ccccc2O)oc2cc(O)ccc12	-1%	x	x	x	x
COc1ccccc1CNC(=O)c1cc(-c2ccncc2)nc2c(Cl)cccc12	x	-1%	0	-4	15%
CCN(C(=O)COC(=O)c1cccnc1Nc1cccc(C(F)(F)F)c1)C1CCS(=O)(=O)C1 (stereo unspecified)	-7%	-7%	42*	51*	-5%
Cc1ccnc(Sc2ccc([N+](=O)[O-])cn2)n1	-11%	0%	10*	25	1%
CCOC(=O)c1c(C)c(C(=O)NCCc2ccccc2)c(C)n1C	6%	2%	40*	104*	x
CNc1ccc(Br)cc(C(=O)/C=C/c2ccc(OC)cc2OC)c1=O	u	1%	65*	80*	u
COCCNC(=O)C(=O)Nc1ccc(Br)cc1	8%	2%	47*	71*	-2%
CCc1nnc(NC(=O)c2cccc(C(=O)Nc3nnc(CC)s3)n2)s1	22%	-5%	-7	-16	-102%
COCCn1c(C)cc(/C=C2/SC(=O)N(C(C)C(=O)OC)C2=O)c1C (stereo unspecified)	-11%	-13%	53*	89*	1%
O=C(NCCSCc1ccco1)c1ccc(=O)[nH]c1	-13%	11%	-3	-8	6%
Cc1cc(S(=O)(=O)N2CCCc3ccccc32)ccc1-n1cnnn1	-6%	2%	-2	1	-5%
COCC(C)N1CCC(Oc2cccc(C(=O)NCCc3ccccc3)c2)CC1 (stereo unspecified)	x	-6%	59*	107*	20%
O=C(O)Cn1nnc(COc2ccccc2)n1	-8%	5%	-1	-12	16%
Cc1cccc(CN2CCC(CNC(=O)Cn3ncc4c([nH]c5ccccc54)c3=O)CC2)c1	2%	7%	-7	9	0%
O=C(c1ccco1)c1cn(CC(=O)N2CCCc3ccccc32)c2ccccc12	-1%	4%	24*	16	-67%
Cc1ccc(NC(=O)Cc2noc3ccccc23)cc1	-2%	-5%	46*	68*	-6%
COc1ccc(N(CC(=O)NC(C)(C)C)C(=O)CCC(=O)Nc2nccs2)c(OC)c1	21%	2%	-2	-5	26%
CCOc1ccc(CCNC(=O)c2ccc(=O)[nH]c2)cc1OCC	x	1%	-2	-2	7%
O=C(CN(Cc1ccco1)C(=O)CNS(=O)(=O)c1ccc(F)cc1)NCc1ccco1	x	2%	-3	-7	5%
O=C1[C@@H]2Cc3c([nH]c4ccccc34)C(c3cccc(Br)c3)N2C(=O)CN1C1CCN(Cc2ccccc2)CC1 (stereo partly specified)	1%	-1%	18*	17	9%
COc1ccc(CNC(=O)CSc2nc3ccc(N)cc3s2)cc1	-15%	1%	-2	-9	8%
COCC1CCN(Cc2nc(Cc3ccccc3Cl)no2)CC1	0%	-1%	1	4	0%
CCc1ccc(Nc2n[n+](-c3ccccc3)c(-c3ccc(OC)c(Br)c3)s2)cc1	u	0%	26*	33*	10%
COc1cccc(NC(=O)c2cccnc2)c1	7%	-9%	32*	31	0%
Brc1ccc(CSc2nnc(-c3cccnc3)o2)cc1	2%	7%	-2	7	-30%
